IL1B secr inh – qHTS for Inhibitors of Inflammasome Signaling: IL-1-beta AlphaLISA Primary Screen; activity change, % at 57.5 µM; AID 743279, 2014; 360,000 tested, 4.7% active; THP-1 LPS/ATP IL-1B secretion, AlphaLISA, 16 h; active compounds read low; in the data active = activity change below about -50%; inconclusive = mostly about -30% to -49%
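THP-1 cells pretreated 1 hr with compounds (up to 57.5 uM final), then stimulated with LPS (250 ng/mL final) plus ATP (1.25 mM final); secreted IL-1B measured by AlphaLISA after 16 hr, decreased signal indicating inhibition.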
DT40 TDP1 CPT – qHTS for Inhibitors of human tyrosyl-DNA phosphodiesterase 1 (TDP1): qHTS in cells in presence of CPT | chicken DT40 Tdp1-/-;hTDP1 cells + 20 nM CPT, ATP luminescence, 48 h | 420,000 tested, 12% active | Potency, µM (top dose mostly 46.2 µM), for the others: at the highest dose activity change, negative = growth inhibition, usual class: inhibitors; note: potency is the fitted concentration of half-maximal effect; nearly all actives have a fitted effect of over 55% in size
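Cell growth measured by CellTiter-Glo luminescence after a minimum 48 h, 37 C compound exposure with 20 nM CPT in Tdp1-knockout DT40 cells stably expressing hTDP1, seeded 400/well; qHTS titration format.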
HT1080 IDH1KD tx – qHTS for induction of synthetic lethality in tumor cells producing 2HG: qHTS for the HT-1080-IDH1KD cell line | HT-1080 IDH1 knockdown viability, ATP luminescence, 48 h | Potency, µM (top dose mostly 46.1 µM), inactives show at the highest dose activity, negative = toxicity, actives largely listed as cytotoxic | 360,000 tested, 2% active;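 note: potency is the fitted concentration of half-maximal effect; 0% = DMSO wells and -100% = cell-free medium wells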
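IDH1KD HT-1080 cells, 750/well, RPMI + 5% FBS; compound pinned after 2 h settling; 48 h, 37 °C; CellTiter-Glo luminescence; % activity normalised to DMSO and no-cell wells; curves fitted, classed by r2 and efficacy.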
HT1080-NT tox – qHTS for induction of synthetic lethality in tumor cells producing 2HG: qHTS for the HT-1080-NT fibrosarcoma cell line | Potency, µM (top dose mostly 46.1 µM), without a hit: top-dose activity, negative = less viability, hits mostly cytotoxic | 360,000 tested, 1.6% active | AID 686970, 2013 | HT-1080-NT fibrosarcoma viability, CellTiter-Glo ATP luminescence, 48 h;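 note: NT is the 2HG producing partner of a matched IDH1 knockdown line; potency is the fitted concentration of half-maximal effect; 0% = DMSO-treated cells and -100% = media-only wells without cells; nearly all actives have a fitted effect of over 55% in size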
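750 cells/well, RPMI + 5% FBS; 2 h settle, compound pin-transfer, 48 h at 37 degrees C. CellTiter-Glo 10 min RT, luminescence. Normalized to DMSO and media-only wells.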
TDP1 cell noCPT – qHTS for Inhibitors of human tyrosyl-DNA phosphodiesterase 1 (TDP1): qHTS in cells in absence of CPT. DT40 Tdp1-/- hTDP1 cells, no CPT, ATP luminescence, 48 h. Potency, µM (titrated, usually from 46.2 µM), without a hit: top-dose activity change, negative = growth inhibition, actives largely listed as inhibitors. 420,000 tested, 15% active; note: potency is the fitted concentration of half-maximal effect; nearly all actives have a fitted effect of over 55% in size
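Luminescent ATP content (CellTiter-Glo) served as the growth readout. Knockout chicken DT40 cells expressing human TDP1 were exposed to compounds without camptothecin for a minimum 48 hr at 37 °C.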
* = called active by the depositor; i = inactive; ? = inconclusive; nt = not tested or not shown; ! = not confirmed by another sample; [ ] = dose if it differs, or a comment. An excerpt weighted towards active compounds, which were near 19% of everything screened. Unless noted, calls come from the whole dose curve; as a rule, active = well fitted curve in the direction sought with a large enough effect; inconclusive = small, poorly fitted or top-dose-only effect, or another doubt; inactive = no such curve, though single readings can be large; an effect the other way counts as inactive or inconclusive. Unless noted, % is set by controls: 0 for no effect and ±100 for the full control effect.

SMILES | IL1B secr inh | DT40 TDP1 CPT | HT1080 IDH1KD tx | HT1080-NT tox | TDP1 cell noCPT
CN(C)c1ccc(N=Cc2ccncc2)cc1 | nt | 6.31µM* | nt | nt | 5.62µM*
C[C@H](CO)N1C[C@H](C)[C@H](CN(C)S(=O)(=O)c2ccc(Cl)cc2)OCc2cnnn2CCCC1=O | -15.9 | ? | -3.5% | -4.0% | ?
CCOC(=O)C1=C(C)c2ccccc2OC1(CC)C(=O)OCC (stereo unspecified) | 5.7 | ? | 6.3% | 3.5% | ?
CCN(CC)c1ccc2cc(C(=O)Nc3ccccn3)c(=O)oc2c1 | -9.0 | 4.47µM*! | 8.2% | 25.5% | ?
CC1=[N+]([O-])C(C)(C)C(c2ccc(Br)cc2)=[N+]1[O-] | -2.8 | -0.7% | -0.1% | -0.4% | -2.8%
O=C(Cn1ncc2c3ccccc3n(Cc3cccc(Cl)c3)c2c1=O)NCCCc1ccccc1 | nt | 3.5% | nt | nt | -17.6%
O=C(CC(=O)c1ccccc1O)c1cccc(F)c1 | 28.3 | 6.51µM* | ? | ? | 4.11µM*
Cc1ccccc1NC(=O)c1c(C)nc(SCC(=O)OCc2ccccc2)c(C#N)c1-c1ccc(F)cc1 | 6.3 | ? | -2.8% | 1.2% | 14.6µM*
CC(=O)Nc1ccc(S(=O)(=O)NC(CC(=O)NCCc2ccccc2)C(C)C)cc1 (stereo unspecified) | 19.1 | 3.1% | 2.9% | -0.4% | 1.5%
CCc1sc(-c2cc3ccccc3oc2=O)nc1-c1ccc(C)cc1 | nt | 9.0% | nt | nt | -19.1%
Cc1ccc(-c2nc3cc(Cl)ccc3o2)cc1NC(=O)COc1ccccc1C | nt | 8.91µM* | nt | nt | 11.2µM*
Cn1c(=O)c2c(nc(Sc3ncnn3CC(=O)NC3CCCCC3)n2C)n(C)c1=O | 15.5 | -11.9% | 8.6% | 6.3% | -13.2%
COc1ccc(-c2noc(-c3ccccc3C(=O)Nc3cccc(OC)c3)n2)cc1 | -8.8 | ? | 0.9%[9.24 µM] | -3.2% | 16.4µM*
CCOC(=O)C(NC(=O)c1ccc(Cl)cc1Cl)(Nc1ccc(C)cc1)C(F)(F)F (stereo unspecified) | -20.8 | 23.1µM* | -5.7% | -2.1% | 16.4µM*
[N-]=[N+]=CC(=O)C(c1ccccc1)(c1ccccc1)c1ccccc1 | nt | 3.3% | 1.1% | 4.2% | ?
C[C@@H]1CN([C@@H](C)CO)C(=O)c2cc(NC(=O)Nc3ccccc3)ccc2O[C@@H](C)CCCCO[C@H]1CN(C)C(=O)Nc1ccc(C(F)(F)F)cc1 | ? | ? | -20.1% | -16.9% | ?
CC(C)Cn1c(=O)c(C(=O)N/N=C/c2cccc(F)c2)c(O)c2ccccc21 | 21.3 | 2.91µM* | -12.0% | -8.6% | 0.326µM*
CC(OC(=O)c1nc(-c2ccccc2)n(-c2ccccc2)n1)C(=O)Nc1cc(Cl)cc(Cl)c1 (stereo unspecified) | -6.9 | -8.7% | 1.8% | 3.0% | -11.3%
O=C(COC(=O)c1cccnc1Cl)NCc1ccc(F)cc1 | -8.5 | -5.9% | 0.1% | 2.5% | -8.0%
N#C/C(=C\c1c(Cl)cccc1Cl)c1nc2ccccc2[nH]1 | -93.4* | ? | ? | -19.2% | -26.0%
C[C@@H]1NC(=O)N[C@@H]1CCCCCC(=O)O | -102.1* | -13.5% | ? | ? | -12.1%
Cc1ccc(NC(=O)c2ccc(=O)[nH]c2)cc1S(=O)(=O)N1CCCCC1 | -2.9 | -20.9% | -5.2% | -4.8% | -12.6%
O=c1[nH]c(=O)n(C2CCCO2)cc1Br (stereo unspecified) | 32.1 | 6.3% | 15.6% | 17.4% | -4.5%
COc1ccc(Cl)cc1NC(=O)c1noc(C)c1[N+](=O)[O-] | 5.4 | 2.91µM* | 0.0% | 13.9% | 2.31µM*
COc1ccc(C(=O)OCC(=O)NC2CC2)cc1 | 12.8 | -0.5% | 14.7% | 5.2% | 2.1%
SMILES | IL1B secr inh | DT40 TDP1 CPT | HT1080 IDH1KD tx | HT1080-NT tox | TDP1 cell noCPT
CCOC(=O)c1cccc(NC(=O)CCc2c(C)nc3c4cccnc4nn3c2C)c1 | nt | ? | nt | nt | -27.1%
CCOC(=O)c1ccc(NC(=O)COCc2cc(-c3ccc4c(c3)OCO4)on2)cc1 | nt | -22.2% | nt | nt | -27.2%
CC(C)c1ccc(/C=C2\SC(N3CCCC3)=NC2=O)cc1 | ? | ? | -12.9% | -17.1% | 23.1µM*
O=C(c1cccc(S(=O)(=O)N2CCN(c3ccc(F)cc3)CC2)c1)N1CCCC(C(F)(F)F)C1 (stereo unspecified) | -16.6 | 3.26µM* | ? | 16.4µM* | 4.11µM*
Cc1cccc(CNS(=O)(=O)c2ccc3[nH]c(=O)ccc3c2)c1 | nt | ? | nt | nt | -17.9%
O=C(Cc1ccc(F)cc1)NCc1ccc2c(c1)CCN2C(=O)c1ccc(F)cc1 | nt | ? | nt | nt | 9.2µM*
NC(=O)c1ccc2c(=O)c(O)c(-c3cc(Cl)c(N)c(Cl)c3)[nH]c2c1 | -6.2 | -19.1% | -4.1% | 24.8% | -4.6%
Fc1ccc(-c2csc3ncnc(Nc4ccc(N5CCOCC5)cc4)c23)cc1 | -57.6* | 14.6µM* | ? | ? | 23.1µM*
Cc1occc1-c1nc(-c2ccccn2)no1 | 1.4 | -22.2% | ? | ? | ?
CC[C@]12c3[nH]c4ccccc4c3CCN1C(=O)C(CC(=O)NCCC1=CCCCC1)C[C@@H]2C(=O)N1CCN(C(=O)C2CC2)CC1 (stereo partly specified) | -9.5 | 18.4µM* | 8.3% | 8.2% | 16.4µM*
Cc1ccc(-n2c(=O)c3ccc(C(=O)NCc4ccco4)cc3n(CC(=O)Nc3ccc(C)c(F)c3)c2=O)cc1 | nt | ? | nt | nt | -24.9%
Cc1ccc2nc(C3CCCCC3)c(CC(C)(C)C)n2c1 | 33.5 | ? | ? | 16.4µM* | 16.4µM*
Cc1cccc(OCCNc2cc(N3CCN(CCO)CC3)ccc2[N+](=O)[O-])c1 | 0.0 | ? | -9.1% | -3.9% | 20.6µM*
O=C(CSc1ccccc1)N1CCN(S(=O)(=O)c2ccccc2)CC1 | i | 9.5% | -3.0% | 10.5% | -4.8%
NC(=O)C1CCN(C(=O)COc2ccc(Nc3ccccc3)cc2)CC1 | 20.3 | 0.1% | -3.3% | 2.8% | -2.7%
CC(=O)NC(=S)Nc1sc2c(c1C#N)CCCCC2 | -74.5* | ? | ? | 3.9% | ?
CCC(C)Nc1nc(-c2ccc3c(c2)NC(=O)CO3)cs1 (stereo unspecified) | -2.4 | 23.1µM* | -11.3% | -4.2% | ?
Cc1ccc(C(=O)N/C(=C\c2ccc(Cl)cc2)C(=O)NCC2CCCO2)cc1 (stereo unspecified) | 0.0 | 0.8% | 15.0% | -1.6% | 12.5%
Cc1ccc2c(c1)nnn2C1CCN(CC(=O)Nc2ccc3c(c2)OCCO3)CC1 | -14.3 | 4.6% | -4.0% | -11.3% | -7.8%
Cn1c(/C=N/NC(=O)c2ccccc2)nc2ccccc21 | 57.0 | ? | ? | 10µM* | 25.9µM*

Bioassay records deposited in PubChem by National Center for Advancing Translational Sciences (NCATS).
